The test system of this test is MDA-MB-468 breast. Put plainly: NCI-60 one-dose screen, 48 h (100 = growth as untreated, 0 = no growth, -100 = all killed). Conditions: 10 µM unless noted.

Compounds without any hit were thinned out: in the full panel of roughly 83,000, 20% have a hit.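 Results are percent growth after 48 hours of single-concentration exposure. 100 means growth as in untreated cells, lower positive values show inhibition; negative values down to -100 show cell death.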 A number with no mark means an inactive call. Calls of active or inactive are those of the source. Rule for the calls: active = growth percent below 10; inactive = the rest.

As for `COc1ccc(-c2nc(SCCC(C)C)nc(Nc3ccc(C(=O)O)cc3)c2C#N)cc1`, the growth is 105%.

For `Nc1c(C(=O)Nc2cccc3ccccc23)sc2nc3c(cc12)COCC3`, the growth was 38.6%.

With `O=C1OCC2=C1C(c1cccc(Cl)c1)c1cc3c(cc1N2CCO)OCO3` (centres undefined), the growth is -10.2% (active).

As for `COc1ccc(/C=C/C(=O)c2cc(O)ccc2O)cc1`, the growth was 71.2%.

On to `O=C1Nc2cc(Cl)ccc2Oc2cc(Oc3ccccc3)ccc21`, for which the growth was 1.71% (active).

For the compound `COc1ccc(CSc2nc3cc(OC)c(OC)cc3c(=O)n2-c2ccc(Cl)cc2)cc1`, the growth was 103%.

Take `C=CC[N+]1(CCO)CCN=C1CCCCCCCCCCCCC` (centres undefined): the growth was -78.3% (active).

With `CC(=O)O[C@H]1CC[C@]2(C)[C@H]3C(=O)C=C4[C@@H]5C[C@](C)(C(=O)N6CCCNCC6)CC[C@]5(C)CC[C@@]4(C)[C@]3(C)CC[C@H]2C1(C)C`, the growth was -85.2% (active).

For `O=C1CC2c3cc(-c4cc5ccccc5o4)ccc3CCN2C(=O)N1c1ccccc1` (centres undefined), the growth is 88.4%.

For the compound `COC(=O)c1cc(-c2ccc(Cl)c(Cl)c2)[nH]c(=O)c1C#N`, the growth was 99.6%.

With `O=C(NNc1nc2cc(F)cc(F)c2n2cccc12)c1cccnn1`, the growth was -21% (active).

Take `O=C(CCc1nnc(Cn2cnc3nc[nH]c3c2=O)o1)c1nc2ncccc2[nH]1`: the growth was 102%.

For `CCN(CC)CCn1c2ccc(O)cc2c2sc3cc(OC)ccc3c(=O)c21`, the growth is 33.8%.

Take `Cc1ccc(/C=C/c2c(C(=O)/C=C/c3ccc(C(F)(F)F)cc3)c(C)nc3ccccc23)cc1`: the growth is -57.4% (active).

The values above are taken from PubChem BioAssay (NCI).
